# Assay outcomes (PubChem)
# An excerpt weighted towards active compounds, which were near 5.3% of everything screened.
# HPGD inh – inhibitors of human 15-hydroxyprostaglandin dehydrogenase (HPGD); Potency, µM, for the others: at the highest dose activity change, negative = inhibition, usual class: inhibitors; AID 894; hit rate 4.3% among 150,000; purified HPGD, NADH fluorescence kinetic, PGE2 substrate; active = well fitted inhibition curve with a large enough effect, not every such curve was filed as active; inconclusive = small, poorly fitted or top-dose-only effect, or another doubt; inactive = no such curve, though single readings can be large or run the other way; also: potency is read from the fitted curve at half-maximal effect
# Target sequence (P15428 whole entry, looked up): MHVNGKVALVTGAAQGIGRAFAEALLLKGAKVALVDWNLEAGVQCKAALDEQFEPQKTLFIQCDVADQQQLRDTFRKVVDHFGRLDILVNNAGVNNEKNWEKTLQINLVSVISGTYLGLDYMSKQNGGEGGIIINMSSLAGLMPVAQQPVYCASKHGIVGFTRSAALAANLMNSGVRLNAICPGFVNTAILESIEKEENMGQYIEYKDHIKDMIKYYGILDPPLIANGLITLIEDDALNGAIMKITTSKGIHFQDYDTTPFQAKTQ
#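 NADH formation kinetics: reaction with 30 uM PGE2 and 1 mM NAD+ (final), 20 nM enzyme, Tris-HCl pH 8 with Tween 20, after 15 min compound preincubation at room temperature. Fluorescence change, last versus first of five reads.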
# ALOX12 inhib – blocks human 12-lipoxygenase activity; P18054; purified 12-hLO, xylenol orange hydroperoxide absorbance; Potency, µM (top dose mostly 57.1 µM), without a hit: top-dose activity change, negative = inhibition, actives largely listed as inhibitors; hit rate 0.12% among 150,000; AID 1452; also: potency is read from the fitted curve at half-maximal effect; nearly all actives have a fitted effect of over 55% in size
#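 Purified human 12hLO (150 nM), preincubated 15 min with compound, then 40 uM arachidonic acid for 30 min, room temperature, Hepes pH 7.0 with 0.01% Triton X-100. Hydroperoxide detected by ferrous iron/xylenol orange; 573/405 nm absorbance ratio gives reaction progress.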
# IMPase Li inh – membrane-permeable IMPase blocker, potentiated with lithium; hit rate 0.35% among 210,000; Potency, µM (top dose mostly 59.4 µM), without a hit: top-dose activity, negative = IMPase inhibition, usual class: inhibitors; CHO-M1 cells, IP1 TR-FRET (IP-One), carbachol + lithium;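 also: IP1 builds up when IMPase is blocked and the TR-FRET signal falls; potency is read from the fitted curve at half-maximal effect; plate controls were basal vehicle for no effect and high inhibitor control for full effect; nearly all actives have a fitted effect of over 50% in size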
#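 Lithium-sensitised IP1 accumulation assay; M1-expressing CHO cells treated 30 min at 37C with compound. Competitive antibody detection by time-resolved FRET followed a 10 min room-temperature lysis step.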
# ALOX15B inhib – inhibitors of human 15-lipoxygenase 2 (ALOX15B); AID 881; Potency, µM (top dose mostly 57.1 µM), without a hit: top-dose activity change, negative = inhibition, hits mostly inhibitors; O15296; purified 15hLO-2, xylenol orange hydroperoxide absorbance; hit rate 0.56% among 110,000; also: potency is read from the fitted curve at half-maximal effect; nearly all actives have a fitted effect of over 60% in size
#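 Screening format was qHTS against 50 nM purified 15hLO-2 in Hepes pH 7.5 with detergent. Activity follows hydroperoxide formation from 45 uM arachidonic acid, measured as 573:405 nm absorbance ratio of the ferric-xylenol orange complex.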
# IMPase inh – membrane-permeable compound that blocks inositol monophosphatase. 120,000 tested, under 10 active. inhibition (IP1 accumulation), % at 46.1 µM. P97697. CHO-M1 cells, IP1 accumulation, HTRF TR-FRET ratio; active = well fitted curve in the direction sought with a large enough effect in the signal ratio, not every such curve was filed as active; inconclusive = small, poorly fitted or top-dose-only effect, or a change in a side signal; inactive = no such curve, though single readings can be large or run the other way; the % refers to the signal ratio;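 also: cells stimulated with carbachol in lithium chloride buffer; plate controls were DMSO basal wells for no effect and reference inhibitor wells for full effect; higher means more IMPase inhibition seen as more IP1 and lower FRET ratio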
# Target sequence (P97697 whole entry, looked up): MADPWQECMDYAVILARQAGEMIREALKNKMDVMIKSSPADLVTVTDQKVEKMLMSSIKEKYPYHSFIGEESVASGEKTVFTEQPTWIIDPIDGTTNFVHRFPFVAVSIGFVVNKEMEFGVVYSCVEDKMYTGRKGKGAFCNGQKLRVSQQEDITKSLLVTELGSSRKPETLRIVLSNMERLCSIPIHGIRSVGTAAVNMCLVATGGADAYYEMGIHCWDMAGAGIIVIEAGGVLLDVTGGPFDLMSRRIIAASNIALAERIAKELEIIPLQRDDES
#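 Cellular IMPase inhibition is scored as a rise in cytosolic IP1, detected by competitive TR-FRET between d2-labelled IP1 and a europium anti-IP1 antibody. M1-expressing CHO cells were stimulated with carbachol for 30 min at 37C, with lithium (50 mM LiCl) present in the buffer.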
# PNC inhibitor – perinucleolar compartment assembly inhibition; activity change (PNC), negative = inhibition, % at 10 µM; hit rate 3.1% among 140,000; PC3M PTB-GFP, PNC prevalence imaging, 16 h; hits give low values;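 active = readout at or below -70, meaning at least 70% loss of cells showing the perinucleolar compartment, a nuclear body marking cancer cells; inconclusive = readout between -30 and a set limit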;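 also: plate controls were DMSO wells for no effect and camptothecin positive control wells for full effect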
#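 Read-out is percentage of cells bearing a perinucleolar compartment, from automated 20x imaging of fixed, Hoechst-stained PC3M PTB-GFP cells. Cells were seeded 4 h, then exposed 16 h to compound (23 nl of library stock) in duplicate plates.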
# The depositor's hits bear a star; ? = inconclusive; . = no result given; [ ] = another dose, or the depositor's remark. Unless noted, calls follow the shape of the dose curve; as a rule, active = well fitted curve in the direction sought with a large enough effect; inconclusive = small, poorly fitted or top-dose-only effect, or another doubt; inactive = no such curve, though single readings can be large; an effect the other way counts as inactive or inconclusive. Unless noted, % is scaled to controls: 0 for no effect and ±100 for the full control effect.
SMILES,HPGD inh,ALOX12 inhib,IMPase Li inh,ALOX15B inhib,IMPase inh,PNC inhibitor
O=C(Nc1cc(C(=O)N2CCCC2)ccc1N1CCCC1)c1ccccc1F,?,-3.8%,10.5%[38.3 µM],-1.7%,4.5,38.7
COc1ccc(NC(=O)CSc2nnc(NC(=O)c3ccccc3C(=O)O)s2)cc1,.,.,2.2%,.,.,.
CC(=O)Nc1ccc(C(=O)OCc2ccc(Cl)cc2)cc1,-11.5%,6.2%,-13.5%[38.3 µM],18.4%,-2.9,59.2
CC1CCCC(NC(=O)CSc2nnc(N)s2)C1C (configuration not stated),28.2µM*,-3.3%,-9.6%[38.3 µM],3.7%,1.6,1.7
CC(c1cccs1)N(Cc1ccco1)C(=S)Nc1ccccc1Cl (configuration not stated),.,.,-2.5%,.,.,.
O=C(O)c1ccc(CSc2nc3ccccc3o2)cc1,28.2µM*,-0.4%,-8.0%[38.3 µM],.,5.6,-1.9
CCCC(C)NC(=O)c1ccc(F)cc1 (configuration not stated),?,5.9%,14.6%[38.3 µM],0.3%,2.9,-82.2*
N[C@@H](Cc1cccnn1)C(=O)O,-0.7%,-4.9%[11.4 µM],-11.4%,-0.3%[11.4 µM],.,.
Cc1cccc(N2CCN(CC(O)COCc3cccs3)CC2)c1C (configuration not stated),.,-4.4%,.,.,-9.0,-115.2*
O=C(C1CCN(Cc2cccs2)CC1)N1CCN(Cc2ccc3c(c2)OCO3)CC1,.,.,1.3%,.,.,.
CCOC(=O)c1cc(NC(=O)N(C(C)C)C(C)C)c(C)nc1C,-13.7%,-2.5%,11.7%[38.3 µM],-3.1%,-1.9,37.0
CCOC(=O)C1Cn2c(nc3c(c2=O)C(C)(C)Cc2ccccc2-3)S1 (configuration not stated),?,-10.2%,-12.3%[38.3 µM],-12.2%,7.9,-22.4
CS(=O)(=O)c1sc2nc(-c3cccs3)cc(-c3ccccc3)c2c1N,?,-25.8%,?,?,?,-27.0
COCCCNCCCOc1ccc(C(C)(C)c2ccccc2)cc1,-2.5%,-2.1%,-2.8%,.,.,-107.4*
COc1cc(C)nc(N2CCCC(C(=O)Nc3ccccc3Br)C2)n1 (configuration not stated),.,.,12.7%,.,.,.
CCC(c1nnc(SCC(=O)Nc2ccc(Cl)cc2C(F)(F)F)n1C1CCCCC1)N(C)C (configuration not stated),.,4.4%,.,.,1.6,16.8
CN1Cc2cc(C(=O)c3cc(Cl)cc(CSc4ncccn4)c3O)cnc2NC1=O,14.1µM*,-14.7%,?,-4.2%,2.6,?
S=P(N1CC1)(N1CC1)N1CC1,10µM*,-3.1%,-1.5%,-15.9%,.,.
O=C(COC(=O)c1ccc(CO)cc1)NCc1cccs1,31.6µM*,-2.8%,-1.8%,.,.,16.6
CN(C)C(=O)c1ccc(-c2ccc3ncnc(NCc4ccccc4)c3c2)cc1,.,.,4.1%,9.8%,.,.
c1ccc2c(c1)[nH]c1c(N3CCOCC3)ncnc12,-14.4%,3.6%,0.7%,2.4%,2.2,-119.2*
CCOC(=O)c1c(C)nc2sc3c(=O)n(-c4ccc(C(C)=O)cc4)cnc3c2c1-c1ccc(OC)cc1,-7.6%,7.3%,5.1%,1.5%,7.3,-0.1
COc1cccc([C@@H]2Oc3ccc(OC)cc3C(=O)[C@H]2OC(=O)NS(=O)(=O)c2ccc(C)cc2)c1,-8.2%,.,17.5%,.,.,.
COc1ccc(-c2nnc(SCc3ccccc3)n2N)cc1,-16.3%,-4.3%,-3.0%[38.3 µM],-4.0%,-7.2,-107.9*
COc1ccc(N(C(=O)CNC(=O)c2ccco2)C(C(=O)NC2CCCCC2)c2ccco2)cc1 (configuration not stated),-5.5%,-2.4%,9.2%[38.3 µM],-6.5%,-4.1,-126.9*
SMILES,HPGD inh,ALOX12 inhib,IMPase Li inh,ALOX15B inhib,IMPase inh,PNC inhibitor
Cc1ccccc1Nc1c(-c2ccc(N3CCOCC3)cc2)nc2ccc(Br)cn12,.,.,.,.,3.0,.
O=C(NCc1ccc(-n2cccc2)cc1)c1cccc(F)c1,.,.,4.4%,.,.,.
O=C(c1nc2ccccc2s1)N1CCSCC1,8.91µM*,-0.5%,13.4%[38.3 µM],-6.8%,13.4,?
Cc1cccc(NC(=S)N(CCN(C)C)Cc2cc3cc(C)ccc3[nH]c2=O)c1,.,.,6.0%,.,.,.
O=C(OCc1nnc(-c2ccccc2)o1)c1cc([N+](=O)[O-])ccc1Cl,.,.,1.6%,.,.,.
C=CCSc1n[nH]c(-c2ccc(OCCCC)cc2)n1,15.8µM*,-3.2%,0.4%[38.3 µM],-1.3%,14.3,21.5
Cc1ccc(C)c(N2CCN(C(=O)c3csc(C)c3C)CC2)c1,-14.4%,3.4%,9.7%,.,.,13.5
O=C(O)CSc1nnc(SCc2cccc3ccccc23)s1,15.8µM*,1.7%,29.6%[38.3 µM],-9.2%,5.3,29.7
CC(=O)Nc1c(O)nc(SCC(=O)Nc2ccc(C(C)=O)cc2)[nH]c1=O,-26.7%,0.9%,2.1%[38.3 µM],7.3%,11.1,-26.2
Brc1ccc(-c2nc3ccccc3s2)s1,?,-6.5%,11.2µM*,-2.4%,?,12.8
CCc1ccccc1NC(=O)CSc1nc(-c2ccccc2)nn1C(=O)c1cccc([N+](=O)[O-])c1,12.6µM*,0.2%,-0.7%[38.3 µM],-3.5%,4.0,76.4
O=[N+]([O-])c1cccc2c[nH]nc12,31.6µM*,-13.6%,10.0%,7.2%,5.0,.
O=C(COC(=O)C1=Cc2ccccc2OC1)NC1CCCC1,-23.4%,0.5%,16.1%[38.3 µM],2.8%[11.4 µM],3.2[1.84 µM],-83.5*
CCN(CC)C(=O)c1cc2sc3ccccc3c2s1,7.94µM*,?,5.2%[38.3 µM],-4.3%,0.5,4.0
CC(=O)c1cc2c(cc1NC(=O)CN1CCN(c3cccc(C(F)(F)F)c3)CC1)OCO2,55.7%,2.0%,-14.8%,.,?,-100.0*
Nc1nnc(SCC(=O)NC2CCCCC2)s1,-2.5%,0.5%,-1.5%,.,6.1,24.4
COCCCn1c(SCc2nnc(-c3ccc(OC)c(OC)c3)o2)nc2ccccc2c1=O,20µM*,2.5%,14.6%,.,-1.5,-100.0*
COC(=O)c1ccc(C2/C(=C(/O)c3ccc(OC)cc3)C(=O)C(=O)N2c2cc(C)on2)cc1 (configuration not stated),?,-11.4%,10µM*,13.5%,-6.9,?
COc1ccc(C(=O)CSc2n[nH]c(-c3ccco3)n2)cc1,3.55µM*,-1.7%,7.9%[38.3 µM],4.2%,5.7,-107.0*
O=C(Cc1ccccc1)NCc1ccc2c(c1)OCO2,31.6µM*,0.1%,-9.6%[38.3 µM],5.0%,2.9,9.7
Nc1cc(-c2ccccc2)ccc1O,?,?,23.5%[38.3 µM],12.6µM*,0.1,17.5
